The source of these data is PubChem BioAssay AID1259343 (VanderVen Lab, College of Veterinary Medicine, Cornell …, 2017).

Among all 6,200 compounds or so, about 2,900 (47%) were called active. The set was probably picked from earlier hits. The list shows a part of the results. Unmarked numbers belong to inactive results. Rule as the data show it: active = inhibition above about 50%; inactive = the rest.

The nature of this experiment: Mycobacterium tuberculosis growth inhibition, primary screen (AID 1259343). The note with it: inhibition: at 10 µM, stronger effect = higher value; outcome: 10 uM.
As to `COc1ccc(CC(=O)N2CCC(c3nc(-c4ccc(F)c(F)c4)no3)CC2)cc1`, the inhibition is 51.3% (active). The value for `O=C(Nc1ccc(-c2ccco2)cc1)C1CCCN(C(=O)CCc2cccs2)C1` (centres undefined) was “inactive”. Then `NCC(=O)Nc1ccc(-c2cccc3ccsc23)cc1F`, with 7.93%; and `NCCOB(c1ccccc1)c1ccccc1`, with 101% (active).

For `O=[N+]([O-])c1ccc(C2SCCS2)cc1`, the inhibition was -11.2%. The value for `Cc1cccc2cc(CNC(C)Cc3ccco3)c(Cl)nc12` (centres undefined) was 24.3%. The value for `Cn1nnnc1SCC(=O)Nc1ccc2oc3ccccc3c2c1` was 36.7%; that for `CC(NC(=O)CN1CCCCC1)c1ccc(F)cc1F` (centres undefined) was 51.7% (active); that for `Cc1ccc(CN(C)CC(=O)Nc2cc(Cl)ccc2C#N)cc1` was -19.5%. The value for `CC1Cc2cc(CNC(=O)c3cc(C(C)C)nn3C)ccc2O1` (centres undefined) was 3.55%; that for `Cc1nc(COc2ccccc2C(=O)Nc2ccc(Cl)cc2C)cs1` was -36.5%. As for `Cc1nc2cc(NC(=O)C3(C)CCc4c(C)c(O)c(C)c(C)c4O3)ccc2s1` (centres undefined), the inhibition is 68.5% (active). For `c1ccc(-c2noc(CCCc3c[nH]c4ccccc34)n2)cc1`, the inhibition was 71.6% (active). The value for `COc1ccccc1OCCCOc1ccccc1F` was 80% (active). `CNS(=O)(=O)c1ccc(C(=O)N2CCc3ccccc32)o1`: the inhibition is 89.9% (active).

For the compound `COC(=O)C1=C(O)C(C(=O)OC)C(c2cccs2)C(C#N)(C#N)C1c1cccs1` (centres undefined), the inhibition is 4.02%. Then `CCc1c(C)nc(-n2nc(C)cc2NC(=O)Cc2cccc3ccccc23)[nH]c1=O`, with 98.5% (active); and `CC(C)Oc1ccc(CNC(=O)c2cc(Cl)ccc2F)cn1`, with -0.38%; and `CNC(=O)COc1ccc(/C=C/c2ccccc2)cc1`, with 51.1% (active).

For `CS(=O)c1nncn1CC#Cc1ccc(C(F)(F)F)cc1` (centres undefined), the inhibition was 37%. The value for `CCOC(=O)c1sc(N)c(C(=O)OCC)c1C` was 32.7%; that for `CCCCCCCCc1ccc(CCC(N)(CO)CO)cc1` was 92% (active); that for `COc1ccccc1Nc1nnc(SCC(=O)c2ccc(O)c(O)c2)s1` was 83.9% (active). Turning to `N#CC(C#N)=C1C=C2C=C(N3CCCCCC3)CCC2CC1` (centres undefined), the inhibition is 73.5% (active). Then `O=S(=O)(Nc1ccc(C(F)(F)F)cc1)c1cccc(Cl)c1`, with 22.9%; and `O=C(Cc1cc(-c2cc3ccccc3o2)on1)NCCc1ccccc1`, with 6.56%. With `Clc1cccc(-c2csc(NC3CC3)n2)c1`, the inhibition is 44.2%. Then `O=C(NN1CCOCC1)c1ccc(Oc2ccc(F)cc2)cc1`, with 89.4% (active); and `CC1CCN(S(=O)(=O)N2CCCC(c3cc4ccccc4[nH]3)C2)CC1` (centres undefined), with 73.2% (active). Then `CC(NC(=O)c1cc(Cl)ccn1)c1cccc(OC(F)F)c1` (centres undefined), with 70.3% (active). The value for `CCCCCCC1C(C#N)=C(N)SC(N)=C1C#N` was 24.4%; that for `Cc1ccc(C2(CCN)CCOC(C(C)C)C2)cc1` (centres undefined) was 80.7% (active). For the compound `CC(Cc1cnccn1)NC(=O)CCc1nnc(CCC2CCCCC2)o1` (centres undefined), the inhibition was 33.8%. Then `Cc1cc(N2CC[C@@H](c3ccc4c(c3)OCO4)[C@H](O)C2)nc2cc(F)ccc12`, with 11.3%.

`Oc1ccc2ccccc2c1C=NC1CC1`: the inhibition was 37.4%.

As for `COc1ccc(C2c3cccn3CCN2C(=O)Nc2cccs2)cc1` (centres undefined), the inhibition is -1.32%. The value for `Cc1ccc(C(=O)Nc2ccccc2SCC(F)(F)F)cc1` was 45.2%; that for `CC(=NNc1nc2ccccc2s1)c1cc2ccccc2o1` was 3.87%. Then `Cc1ccc(-n2ncc3c(C4CC4)nn(C)c(=O)c32)cc1C`, with 47.4%; and `CC(=O)[C@H]1CCC2C3CCC4=CC(=O)CC[C@]4(C)C3CC[C@@]21C` (some centres undefined), with 49.6%; and `S=C(SC1OCCOC1SC(=S)N1CCOCC1)N1CCOCC1` (centres undefined), with 99.8% (active). The value for `CCOCCCNC(=O)NC(=O)CSc1nnc(Nc2ccc(C)cc2)s1` was 83% (active); that for `COc1ccc(CC2CN(C/C=C/c3ccccc3)CCO2)cc1` (centres undefined) was 41.6%.

As to `COc1cccc(-c2cc(C(=O)O)n3nc(-c4ccccc4)cc3n2)c1`, the inhibition was 104% (active). The value for `CCCc1nc(C(=O)Nc2ccc(NC(=O)CC)c(Cl)c2)cs1` was 54% (active). The value for `Nc1ccc(Oc2ccc(N)cc2)cc1` was -13.3%; that for `COc1ccc(C(=O)NCC2CCCCC2)cc1F` was 70.9% (active); that for `O=S(=O)(Nc1nc2ccccc2nc1OCC(F)(F)F)c1cccs1` was 71.9% (active). For `O=C(CCl)NCCCCCCCCCNC(=O)CCl`, the inhibition was 93.8% (active). The value for `CC(C)Nc1ncccc1C(=O)NCCc1cccc(Cl)c1` was 15.2%. `FC(F)(F)CCc1ccnc(N[C@@H]2C[C@H]2c2ccccc2)n1`: the inhibition is 30.5%. Then `C=CC(=O)Nc1cccc(Sc2nc(Nc3ccc(N4CCN(C)CC4)cc3)ncc2Cl)c1`, with 33.2%.

As for `CN=c1scc(-c2ccc(F)cc2)n1N=Cc1ccccc1Br`, the inhibition is -41.8%. The value for `CCCc1cc(=O)[nH]c(-n2nc(C)cc2NC(=O)Cc2cccc3ccccc23)n1` was 100% (active); that for `CCCCCCc1ccc(C(=O)Nc2ccc(-n3nc(OC)nc3-c3ccc4c(c3)OCO4)cc2)cc1` was 56.7% (active); that for `O=S(=O)(Nc1ccc(Cl)c(Cl)c1)c1cccs1` was 20.9%. The value for `COC1CCN(c2ccc(-c3nc(CCCc4ccccc4)no3)cn2)CC1` was 51.1% (active). For the compound `Cn1c(CCC(=O)Nc2ccc(F)cc2F)nc(=O)c2ccccc21`, the inhibition was 72.3% (active). The value for `CC(NS(=O)(=O)Cc1cccc(C(F)(F)F)c1)c1cccc(Br)c1` (centres undefined) was 25.3%; that for `COc1ccc(-c2cc(Nc3ccc(NC(=O)OC(C)(C)C)cc3)ncn2)cc1` was 4.04%; that for `COc1ccc(OCCOc2ccccc2C#N)cc1` was 56.9% (active). Then `CCOCCSc1nnc(C)c2cnn(-c3ccc(C)c(C)c3)c12`, with 51.4% (active); and `Cc1ccc(C)c(N=Nc2c(C)[nH]c3ccccc23)c1`, with 81.8% (active). The value for `Brc1ccccc1-c1csc(=Nc2cccnc2)n1C1CC1` was 36.9%; that for `O=S(=O)(/C=C/c1ccccc1)Nc1ccccc1C(F)(F)F` was 78.4% (active); that for `CCCc1cc(=O)[nH]c(-n2nc(C)cc2NC(=O)c2cccc(Cl)c2)n1` was 101% (active). For `O=[N+]([O-])c1cnc(Nc2cccc(O)c2)c([N+](=O)[O-])c1`, the inhibition is 75.9% (active). The value for `Clc1cccc(Nc2nc3nonc3n3nnnc23)c1` was 54.3% (active); that for `CC1=NN(c2ccc(C(=O)N(C)Cc3ccccc3O)cc2)CC1` was 23.1%; that for `CC(C)CC1=NN(C(=O)c2cccc(Br)c2)C(O)(C(F)(F)F)C1` (centres undefined) was 23%. Then `CC1Cc2cc(-c3cc(CC(=O)NCc4ccco4)no3)ccc2O1` (centres undefined), with 92.3% (active). The value for `Brc1ccc(NN=C(N=Nc2nn[nH]n2)c2ccccc2)cc1` was 29.1%; that for `COc1ccc2cc(C3CN(Cc4noc(C5CC5)n4)CCO3)ccc2c1` (centres undefined) was 23.6%.

Consider `Nc1c2ccccc2nc2ccccc12` (tested in a mixture with another compound), for which the inhibition was 90.3% (active). Then `O=C(NCc1ccccc1)c1ccc(C(F)(F)F)cc1`, with 20.5%; and `OC(C#CCC(O)c1ccccc1)c1ccccc1` (centres undefined), with 101% (active). Take `NC(=O)CSc1nnc(SCc2ccc(Cl)c(Cl)c2)s1`: the inhibition was 24.1%. Regarding `Nc1c(S(=O)(=O)c2ccccc2)c2nc3ccccc3nc2n1-c1cccc(S(N)(=O)=O)c1`, the inhibition was 19.5%. Then `CC(C)(C)c1csc(NC(=O)C23CC4CC(CC(C4)C2)C3)n1`, with 61.1% (active).

`COCC(=O)Nc1ccccc1-c1ccc(C(C)C)cc1`: the inhibition was 48.2%. For the compound `C=CC[C@H]1CC(C)=C[C@H](CC=C)N1Cc1ncccc1C(=O)O`, the inhibition is -5.55%. For `CCOc1ccc(NC(=O)N2CCC(CCc3ccc(C(F)(F)F)cc3)CC2)cc1`, the inhibition was 78.8% (active). The value for `O=C1c2cccc(O)c2CCN1Cc1ccc(Cl)cc1` was 58% (active); that for `COc1ccc(C23CC4CC(CC(C(=O)O)(C4)C2)C3)c(F)c1` was 21.2%. The value for `CCOC(=O)C1(Cc2cccc(C(F)(F)F)c2)CCN(Cc2ccc(C#CCCO)cc2)CC1` was 51.2% (active). Regarding `Cc1cc(C(=O)N2CCCC(C(=O)c3ccc(-c4ccccc4)cc3)C2)no1` (centres undefined), the inhibition is 79.4% (active). Then `O=C(CC1C[C@@H]2CC[C@H]1C2)N1CCc2c(cnn2-c2ccccn2)C1` (some centres undefined), with 49.8%; and `O=C(Nc1cccc(-c2cccc(F)c2)c1)C1CCN(Cc2cccs2)CC1`, with 36.5%; and `C=CCNC(=O)N(Cc1ccccn1)c1ccc(Oc2cccc(F)c2)nc1`, with 39.1%. The value for `FC(F)(F)CCc1ccnc(NCC2COc3ccccc3O2)n1` (centres undefined) was 24.3%; that for `CCc1cc(=O)[nH]c(-n2nc(C)cc2NC(=O)c2ccc(-c3ccccc3)cc2)n1` was 103% (active). The value for `CCc1c(C)nc(-n2nc(C)cc2NC(=O)c2cccc(OC)c2)[nH]c1=O` was 102% (active); that for `Cn1c(=NN=Cc2ccccc2C(F)(F)F)sc2ccccc21` was -39.7%. Regarding `O=C1c2ccccc2C(=O)N1CC1CC2C=CC1C2` (centres undefined), the inhibition is 38.1%. Then `CCCN(CC1CC1)c1oc(-c2ccc(F)cc2)nc1C#N`, with 12.7%. Regarding `Cc1c(C(=O)NCc2ccc(Cl)c(Cl)c2)sc(=O)n1Cc1ccccc1F`, the inhibition is -10.2%. The value for `COc1ccc(Nc2ccc3c(C4CC4)noc3n2)cc1` was 85.2% (active); that for `COc1cccc(Nc2ccc3c(-c4ccccc4)noc3n2)c1OC` was 70.1% (active); that for `C=C(Br)Cn1c(-c2cccs2)nc2ccccc21` was 4.18%.

`O=C(c1ccc(Cl)cc1Cl)N1CCCC(OCc2ccccc2Cl)C1` (centres undefined): the inhibition was 20.5%.

Regarding `O=C(NC(=S)Nc1ccc(N2CCN(C(=O)c3ccccc3)CC2)cc1)c1ccco1`, the inhibition was 99.1% (active). The value for `Cc1ccc(NC2CCCN(C(=O)C3CCCCC3)C2)cc1C` (centres undefined) was 49%; that for `CC(NC(=O)c1scnc1Cl)c1ccccc1` (centres undefined) was 8.26%; that for `CCCCc1nnc(NC(=O)C2Cc3ccccc3S2)s1` (centres undefined) was 54.4% (active).

The inhibition is the change of the read-out against control, counted positive when it falls.
